The subject of assay [1] is Wnt5a (protein binding on small-molecule microarray). Briefly: small molecules binding Wnt5a protein – biophysical, small-molecule microarray, 635/667 nm fluorescence, primary screen (AID 1142).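 Further: fluorescence read at 667 nm with signal to noise per printed feature.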 The conditions noted are these: 635 nm fluorescence, higher = more signal.
Assay [2] in a line: ATP-based viability of Huh7 replicon cells – cell-based, CellTiter-Glo luminescence, basal, 48 h, cytotoxicity control for HCV replication inhibitor project, primary screen (AID 1143).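 Further: Huh7 hepatoma cells carrying a hepatitis C replication reporter with no stimulus; test concentration not given here.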 The following applies: higher = more signal, called active from +8 up or from −8 down. In general terms: In antiviral work, replicon cells carry a viral genome segment that copies itself.
Assay [3] in a line: Pseudomonas biofilm growth suppression – PAO1 strain, BacTiter-Glo luminescence, LB-PBS, primary screen (AID 1144). The following applies: P. aeruginosa PAO1 biofilm, 12 h, higher = more signal.
Assay [4] is described as follows: basal CRE-LacZ reporter activity in PC12 – cell-based, unstimulated, primary screen (AID 1145). The following applies: no forskolin, luminescence, 4.5 h, higher = more signal, called active from +8 up or from −8 down.
The nature of assay [5]: forskolin-driven CRE-LacZ activity in PC12 – cell-based, CRE-LacZ reporter, forskolin-stimulated, primary screen (AID 1146).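 Further: PC12 cells with 6xCRE LacZ reporter stimulated by forskolin 10 µM; beta-galactosidase reporter signal reflecting CREB driven transcription.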 The following applies: luminescence, 4.5 h, higher = more signal, called active from +8 up or from −8 down.
For assay [6], the target named is Streptavidin (Streptomyces avidinii) (UniProt P22629). Briefly: compounds binding control protein streptavidin – biophysical, small-molecule microarray, 635/667 nm fluorescence, artefact control for SMM compound annotation, primary screen (AID 1147).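 Further: signal reflects streptavidin binding to arrayed compounds as a control protein.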 The conditions noted are these: higher = more signal.
Assay [7] can be described thus: probe aInhba binding on compound microarray – biochemical, small-molecule microarray, 635/667 nm fluorescence, primary screen (AID 1148).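 Further: score merges 667nm spot fluorescence with signal-to-noise for antibody binding to printed compounds.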 The following applies: higher = more signal.
In assay [8] the target is Torsin-1A (Homo sapiens) (UniProt O14656). Briefly: TOR1A wild-type binding on microarray – cell lysate, small-molecule microarray, lysate, 635/667 nm, primary screen (AID 1149). The following applies: COS7 hTOR1A-WT lysate, 635 nm fluorescence, higher = more signal.
The target is the same in assay [9]. Description: torsin A mutant lysate binding on microarrays – cell lysate, small-molecule microarray, COS7 lysate, 635/667 nm fluorescence, primary screen (AID 1150).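 Further: score pools 667 nm emission and signal to noise measuring lysate protein binding.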 The following applies: COS7 hTOR1A mutant lysate, 635 nm fluorescence, higher = more signal.
Assay [10] concerns Sonic hedgehog protein (Shh). Description: Sonic hedgehog microarray binding compounds – biochemical, small-molecule microarray, 635/667 nm fluorescence, primary screen (AID 1151).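 Further: Shh protein binding to compounds spotted on small-molecule microarray slides; score combines spot fluorescence intensity with signal-to-noise across triplicate slides.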 The conditions noted are these: 635 nm fluorescence, higher = more signal.

This note sets out measurements from PubChem BioAssay.

The source made the active and inactive calls. Unless noted, how the calls were made is not given here.

Chain of Streptavidin (Streptomyces avidinii) (P22629 whole entry, looked up): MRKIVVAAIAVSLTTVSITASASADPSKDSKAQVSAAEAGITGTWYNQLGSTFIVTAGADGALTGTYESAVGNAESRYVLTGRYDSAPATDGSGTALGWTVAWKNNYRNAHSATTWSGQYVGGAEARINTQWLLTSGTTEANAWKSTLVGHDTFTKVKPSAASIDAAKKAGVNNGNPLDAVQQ
Chain of Torsin-1A (Homo sapiens) (O14656 whole entry, looked up): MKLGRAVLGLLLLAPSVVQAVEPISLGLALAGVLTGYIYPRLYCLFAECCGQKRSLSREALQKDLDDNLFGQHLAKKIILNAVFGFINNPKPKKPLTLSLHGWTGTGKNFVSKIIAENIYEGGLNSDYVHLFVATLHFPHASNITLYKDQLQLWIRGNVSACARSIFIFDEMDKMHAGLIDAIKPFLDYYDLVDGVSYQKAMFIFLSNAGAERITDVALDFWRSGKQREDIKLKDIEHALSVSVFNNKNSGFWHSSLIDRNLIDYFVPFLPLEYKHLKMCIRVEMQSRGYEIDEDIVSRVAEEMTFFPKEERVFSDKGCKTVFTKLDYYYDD

With `CN(C)CCCCNC(=O)[C@@H]1C[C@@H]2C(=O)N[C@@H](CCCCN)C(=O)N2[C@@H]1c1ccc(O)cc1`, the composite z-score in assay [1] is 0.0291; in [6] it was 0.98; in assay [7], -0.0403; in the assay with Torsin-1A (Homo sapiens) [8], 0.584; in the assay with Torsin-1A (Homo sapiens) [9], 0.435; in assay [10] it was 1.23. Besides, the z-score is -0.151 (inactive) in assay [2], -0.0779 (inactive) in assay [3], 0.281 (inactive) in assay [4] and -0.773 (inactive) in [5].

Turning to `O=C1O[C@@H](c2ccccc2)[C@@H](c2ccccc2)N2[C@@H](c3ccc(OCCO)cc3)[C@]3(C(=O)Nc4ccc(C#CC5=CCCCC5)cc43)[C@@H](C(=O)N3CCCCCCC3)[C@H]12`, the composite z-score was 1.18 in [1]; 2.92 in assay [6]; 1.93 in assay [7]; 1.58 in the assay with Torsin-1A (Homo sapiens) [8]; 2.02 with Torsin-1A (Homo sapiens) [9]; 1.37 in assay [10]. The z-score in assay [2] is -2.05 (inactive); in assay [3], -0.334 (inactive); in assay [4], 0.568 (inactive); in [5], 0.509 (inactive).

For `C=C(CCCC)/C(=C/C[C@H](OC(C)=O)c1ccccc1OCCO)c1cnc2ccccc2c1`, the composite z-score in [1] was 0.382; in assay [6], 0.36; in [7], -0.157; with Torsin-1A (Homo sapiens) [8] it was 0.0711; in the assay with Torsin-1A (Homo sapiens) [9], 0.878; in assay [10] it was 1.49. Further, the z-score in [2] is -1.45 (inactive); in [3], 0.489 (inactive); in assay [4], 4.07 (inactive); in assay [5], 0.55 (inactive).

With `C=CC1c2cc(O)c(OC)cc2CCN1Cc1cccc(OC(F)(F)F)c1` (stereo not given), the composite z-score was -0.415 in assay [1]; 0.577 in [6]; -0.152 in [7]; -1.1 with Torsin-1A (Homo sapiens) [8]; 0.88 with Torsin-1A (Homo sapiens) [9]; 0.12 in assay [10]. Moreover, the z-score in assay [2] was -2.49 (inactive); in [3], 0.0435 (inactive); in assay [4], -0.527 (inactive); in [5], 1.28 (inactive).

In the case of `C=CC[C@]12N=C(c3ccc(OCCCO)cc3)O[C@H]1c1ccccc1N(CCS(=O)(=O)c1ccccc1)C2=O`, the composite z-score in [1] is 0.382; in assay [6], 1.07; in [7], -0.101; in the assay with Torsin-1A (Homo sapiens) [8], 0.695; with Torsin-1A (Homo sapiens) [9] it was 0.79; in [10], 1.39. For the same molecule, the z-score was -3.24 (inactive) in assay [2], -0.438 (inactive) in assay [3], -1.04 (inactive) in [4] and -1.87 (inactive) in [5].

`COCCOC(=O)N1C(=O)[C@@]2(c3cc(C#CC4=CCCCC4)ccc31)[C@H](C(N)=O)[C@H]1C(=O)O[C@H](c3ccccc3)[C@H](c3ccccc3)N1[C@@H]2c1ccc(O)cc1`: the composite z-score in assay [1] is 0.838; in assay [6], 1.14; in [7], -0.0736; with Torsin-1A (Homo sapiens) [8] it was 1.03; in the assay with Torsin-1A (Homo sapiens) [9] it was 0.931; in assay [10] it was 1.08. The z-score in assay [2] is -4.06 (inactive); in [3] it was -1.29 (inactive); in assay [4], -0.931 (inactive); in assay [5] it was -0.438 (inactive).

Take `C=C(C(=O)CC[C@H](OC(C)=O)c1ccccc1OCCO)C(C)C`: the composite z-score was -0.138 in assay [1]; -0.455 in assay [6]; -0.188 in assay [7]; 0.229 with Torsin-1A (Homo sapiens) [8]; -0.752 with Torsin-1A (Homo sapiens) [9]; 2.19 in assay [10]. Also, the z-score in [2] is -8.56 (active); in assay [3] it was -0.679 (inactive); in assay [4], 9.01 (active); in assay [5], -0.422 (inactive).

Take `COc1ccc(CCNC(=O)[C@@]2(c3ccc([N+](=O)[O-])cc3)CC(=O)N(CC34CC5CC(CC(C5)C3)C4)[C@@H]2c2ccc(CO)cc2I)cc1`: the composite z-score is 0.522 in [1]; -0.0522 in assay [6]; -0.443 in [7]; 0.292 in the assay with Torsin-1A (Homo sapiens) [8]; 1.05 with Torsin-1A (Homo sapiens) [9]; 1.75 in assay [10]. In addition, the z-score in assay [2] is -5.87 (inactive); in assay [3], -1.53 (inactive); in assay [4], 0.378 (inactive); in assay [5], -0.107 (inactive).

For `O=C1C2C=CC(C(O)c3ccc(-c4ccccc4)s3)N(Nc3ccccc3)C2C(=O)N1c1ccccc1` (stereo not given), the composite z-score in [1] was 0.155; in assay [6], 0.908; in assay [7], 0.0183; with Torsin-1A (Homo sapiens) [8], -0.499; with Torsin-1A (Homo sapiens) [9], 1.21; in assay [10], 0.0134. For the same molecule, the z-score in [2] was -0.514 (inactive); in assay [3], -1.25 (inactive); in assay [4] it was 0.0569 (inactive); in assay [5], 0.117 (inactive).

Regarding `O=C1O[C@H](c2ccccc2)[C@H](c2ccccc2)N2[C@H]1[C@@H](C(=O)NC[C@H](O)c1ccccc1)[C@]1(C(=O)Nc3ccc(C#CC4=CCCCC4)cc31)[C@H]2c1ccccc1OCCO`, the composite z-score was found to be 0.401 in assay [1]; 0.787 in assay [6]; 0.0659 in [7]; 0.0585 with Torsin-1A (Homo sapiens) [8]; 0.223 in the assay with Torsin-1A (Homo sapiens) [9]; 0.134 in assay [10]. Besides, the z-score in assay [2] is -6.13 (inactive); in assay [3], -0.297 (inactive); in [4], -0.0784 (inactive); in assay [5], -0.0119 (inactive).

As for `C=CC[C@]1(C(N)=O)N=C(c2ccc(OCCCO)cc2)O[C@H]1c1ccccc1`, the composite z-score in assay [1] is 0.555; in assay [6], 0.186; in assay [7], -0.168; with Torsin-1A (Homo sapiens) [8], 2.79; with Torsin-1A (Homo sapiens) [9], 2.33; in assay [10], -0.406. For the same molecule, the z-score in [2] is -1.01 (inactive); in assay [3], -0.717 (inactive); in [4] it was 0.652 (inactive); in assay [5] it was -0.806 (inactive).

Regarding `O=C(NCc1ccccc1)[C@@H]1c2ccccc2C(=O)N(C2Cc3ccccc3C2)[C@H]1c1ccc(CO)cc1`, the composite z-score in assay [1] was 0.303; in assay [6], 0.49; in assay [7], 0.196; with Torsin-1A (Homo sapiens) [8], -0.0754; in the assay with Torsin-1A (Homo sapiens) [9], 0.165; in assay [10], 1.31. In addition, the z-score in assay [2] was -0.746 (inactive); in [3] it was 0.317 (inactive); in assay [4], 0.764 (inactive); in assay [5], 0.134 (inactive).

Turning to `O=C(CS)NCCCCCNC(=O)[C@@H]1C[C@@H]2C(=O)NCC(=O)N2[C@@H]1c1ccc(O)cc1`, the composite z-score in [1] is -0.0716; in [6] it was -0.618; in [7], 0.0275; in the assay with Torsin-1A (Homo sapiens) [8], 0.507; with Torsin-1A (Homo sapiens) [9] it was 0.0395; in assay [10] it was 1.44. Further, the z-score is -0.454 (inactive) in [2], -0.171 (inactive) in assay [3], 0.281 (inactive) in assay [4] and 0.208 (inactive) in assay [5].

In the case of `CCCC=C(CCC)[C@@H](NS(=O)(=O)c1ccc(Cl)cc1)c1ccc(C(=O)OC)cc1`, the composite z-score in [1] was -0.16; in [6], 0.997; in assay [7], -0.0011; in the assay with Torsin-1A (Homo sapiens) [8] it was 0.771; with Torsin-1A (Homo sapiens) [9] it was 1.38; in [10] it was -0.562. Besides, the z-score in assay [2] is -0.296 (inactive); in assay [3], -0.382 (inactive); in assay [4] it was -0.179 (inactive); in assay [5], -0.146 (inactive).

Take `CCOC(=O)C[C@H]1[C@H](OC(=O)c2ccc(C(=O)c3ccccc3)cc2)[C@@H](NC(=O)c2ccccc2)c2cc(OCCCO)ccc2N1C(=O)c1ccccc1`: the composite z-score in assay [1] stood at 0.261; in assay [6], 0.512; in assay [7], 0.0541; with Torsin-1A (Homo sapiens) [8], 0.138; in the assay with Torsin-1A (Homo sapiens) [9] it was 0.628; in [10] it was 0.907. The z-score is -0.622 (inactive) in [2], -0.948 (inactive) in assay [3], -0.346 (inactive) in assay [4] and 1.13 (inactive) in assay [5].
